PNC assembly inh = High Content Assay for Compounds that inhibit the Assembly of the Perinucleolar Compartment | PC3M PTB-GFP, PNC prevalence imaging, 16 h; stronger effect = lower value | activity change (PNC), negative = inhibition, % at 10 µM | 3.1% of 140,000 active | AID 2417, 2010;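 active means readout at or below -70, meaning at least 70% loss of cells showing the perinucleolar compartment, a nuclear body marking cancer cells; inconclusive means readout between -30 and a set limit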
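Compounds are pinned in duplicate onto adhered PC3M cells stably expressing GFP-tagged PTB and incubated 16 h at 37 C. Cells are then fixed, nuclei stained with Hoechst, and PNC-positive cells counted.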
ALDH1A1 inh = qHTS Assay for Inhibitors of Aldehyde Dehydrogenase 1 (ALDH1A1). Aldehyde dehydrogenase 1A1 (Homo sapiens), P00352. Purified ALDH1A1, NADH fluorescence, propionaldehyde substrate. Potency, µM (series often up to 75.3 µM), most hits filed as inhibitors. 7.3% of 220,000 active. AID 1030, 2008
HPGD inh = qHTS Assay for Inhibitors of HPGD (15-Hydroxyprostaglandin Dehydrogenase); 15-hydroxyprostaglandin dehydrogenase [NAD(+)] (Homo sapiens), P15428; purified HPGD, NADH fluorescence kinetic, PGE2 substrate; Potency, µM, hits mostly inhibitors; 4.3% of 150,000 active; AID 894, 2007
Target sequence (P15428 whole entry, looked up): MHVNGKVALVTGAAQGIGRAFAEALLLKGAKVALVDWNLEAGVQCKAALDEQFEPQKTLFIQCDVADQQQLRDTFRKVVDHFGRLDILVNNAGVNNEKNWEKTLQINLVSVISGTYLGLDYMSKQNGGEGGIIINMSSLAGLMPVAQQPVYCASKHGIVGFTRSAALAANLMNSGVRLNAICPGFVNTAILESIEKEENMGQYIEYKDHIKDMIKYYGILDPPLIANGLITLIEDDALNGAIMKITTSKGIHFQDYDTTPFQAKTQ
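NADH formation kinetics: reaction with 30 uM PGE2 and 1 mM NAD+ (final), 20 nM enzyme, Tris-HCl pH 8 with Tween 20, after 15 min compound preincubation at room temperature. Fluorescence change, last versus first of five reads.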
12-hLO inh = qHTS Assay for Inhibitors of 12-hLO (12-human lipoxygenase); 0.12% of 150,000 active; purified 12-hLO, xylenol orange hydroperoxide absorbance; Polyunsaturated fatty acid lipoxygenase ALOX12 (Homo sapiens), P18054; Potency, µM (series often up to 57.1 µM), usual class: inhibitors; active means well fitted inhibition curve with a large enough effect; inconclusive means small, poorly fitted or top-dose-only effect; further: nearly all actives have a fitted effect of over 55% in size
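Purified human 12hLO (150 nM final) was preincubated with compounds for 15 min at room temperature in 25 mM Hepes pH 7.0, 0.01% Triton X-100, then reacted with 40 uM arachidonic acid for 30 min. Hydroperoxide was detected with ferrous iron/xylenol orange.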
LMNA splice mod = qHTS Assay for Modulators of Lamin A Splicing | HeLa LMNA splicing GFP/RFP minigene ratio, 48 h | Potency, µM (top dose mostly 46.1 µM), hits mostly inhibitors | 0.01% of 200,000 active | AID 1487, 2009; active means well fitted inhibition curve with a large enough effect in the signal ratio, with a control signal flat, not every such curve was filed as active; inconclusive means small, poorly fitted or top-dose-only effect, or effect the other way, or a change in a side signal; the % refers to the signal ratio
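Read-out is the ratio of GFP to DsRed2 object intensity, acquired by 488 nm laser-scanning cytometry on HeLa lamin A-EGFP minigene reporter cells. Compound incubation 48 hrs at 37 °C in Opti-MEM with 2% FBS; DMSO 0.5% final.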
Hits are given with their value; . = inactive; ? = inconclusive; / = no result given; ! = not confirmed by another sample; [ ] = another dose, or the depositor's remark. In the library only some 10% were active in any assay of this set; here they are far more common. Unless noted, the call rests on the fitted dose curve; in most records, active means well fitted inhibition curve with a large enough effect (not every such curve was filed as active); inconclusive means small, poorly fitted or top-dose-only effect, or another doubt; inactive means no such curve, though single readings can be large or run the other way.

SMILES	PNC assembly inh	ALDH1A1 inh	HPGD inh	12-hLO inh	LMNA splice mod
O=C(Nc1ccc(Cl)cc1)N1CCN(c2ccccc2)CC1	?	.	.	.	.
COc1ccc(Oc2ncc3nc(-c4cccs4)c(=O)n(CCC#N)c3n2)cc1	/	.	/	/	.
CCC(CC)C(=O)Nc1cccc(C(=O)NCCc2ccc(S(N)(=O)=O)cc2)c1	-101	.	.	.	.
C=C1CCC[C@]2(C)C[C@H]3OC(=O)[C@H](CNCCc4ccccc4OC)C3CC12 (stereo partly drawn)	/	8.9µM	.	/	/
COc1cc2c(cc1OC)C1=C(C#N)CCC(=NC(=O)c3ccc(Cl)cc3)N1CC2	.	.	14µM	.	?
O=C(Cc1ccccc1)NC1CCN(Cc2ccccc2)CC1	/	.	/	/	.
CCOC(=O)c1cc(S(=O)(=O)Nc2cc(C)c(Cl)cc2OC)[nH]n1	/	/	/	/	.
CC(/C=C/c1ccco1)=N\NC(=O)c1cc(C)[nH]n1	.	.	.	.	.
Oc1c(C(Nc2nccs2)c2ccc(C(F)(F)F)cc2)ccc2cccnc12 (stereo not drawn)	/	.	/	/	/
COC(=O)CC1c2cc(OC)c(OC)cc2CCN1C(=O)Nc1ccc(C)cc1Cl (stereo not drawn)	/	/	/	/	.
C[C@H]1/C=C\CC(=O)OC[C@H](C)C(=O)N2CCC[C@@H]2C(=O)OC1	/	.[13.5 µM]	/	/	/
COc1cccc(/C=N/Nc2cc(-n3nc(C)cc3-c3ccccc3)ncn2)c1O	-100	.	.	.	?
O=C(CC1(O)C(=O)N(Cc2ccccc2)c2ccccc21)c1ccc2c(c1)OCO2 (stereo not drawn)	.	7.1µM	.	.	.
COc1ccc(NCc2ccc(OC)c(OC)c2)cc1	.	28µM	.	.	.
CC1CCCN(C(=O)CSc2nc3ccccc3o2)C1 (stereo not drawn)	.	.	13µM	.	.
Cc1nnsc1C(=O)NNc1ccc(C(C)(C)C)cc1	/	32µM	/	/	/
Cc1noc(C)c1S(=O)(=O)N1CCC(C(=O)c2ccccc2)CC1	/	.	/	/	/
Cc1cc(C)n2c(=S)[nH]nc2n1	-139	1.4µM	2.8µM	?	.
NNc1nc2ccc(Cl)cc2s1	.	35µM	.	?	?
O=C(CN1C(=O)C2(SCC(=O)N2c2cccc(Cl)c2)c2ccccc21)NCCc1ccccc1 (stereo not drawn)	/	/	/	/	.
O=C(CCCN1C(=O)c2cccc3cccc(c23)C1=O)N1CCN(c2ncccn2)CC1	/	28µM	/	/	.
CC(C)Cn1c(SCC(=O)N2CCN(S(=O)(=O)c3ccccc3)CC2)nc2ccccc21	.	13µM	.	.	?
Cc1ccc(CNC(=O)C2c3ccccc3C(=O)N3CCc4ccccc4C23)o1 (stereo not drawn)	.	25µM	.	.	.
Cc1ccc(-n2ncc3c(NCCCN(C)C)ncnc32)cc1Cl	/	/	/	/	.
C=CC[C@H](N)C(=O)O	/	.	.	.	.
SMILES	PNC assembly inh	ALDH1A1 inh	HPGD inh	12-hLO inh	LMNA splice mod
COCCn1c(=O)c(-c2cccc(C#N)c2)nc2cnc(OCc3ccccc3)nc21	/	?	/	/	.
CN1C(=O)SC(Nc2ccccc2)C1=O (stereo not drawn)	.	31.6µM	.	.	.
CCOc1ccc(Cc2nnc(N)s2)cc1OCC	-86	.	.	.	?
CCOc1ccccc1CNC(=O)CC(C)n1ccc(C)n1 (stereo not drawn)	/	/	/	/	.
CC(=O)O[C@H]1C2=CO[C@H](C)[C@H]3[C@H]4C5=C([C@H](O)[C@H]6O[C@@H]6C5=O)[C@H](O[C@H]4C)[C@@]23C(=O)[C@H]2O[C@@H]21	/	.[13.5 µM]	/	/	/
CCOC(=O)C1=C(C)Nc2nc(=S)[nH]n2C1c1ccc(Cl)cc1 (stereo not drawn)	?	?	11.2µM	.	.
O=C(Nc1ccccc1)N1CCCc2ccccc21	-100	.	.	.	.
O=C(CSc1nnc(-c2ccc(Cl)cc2)n1Cc1ccco1)c1cccs1	?	?	.	.	.
CCOC(=O)CSc1nc2cc3c(cc2cc1C#N)OCO3	-127	.	.	.	.
O=C(NCCOC12CC3CC(CC(C3)C1)C2)c1cccc(Br)c1	.	7.1µM	.	.	.
Oc1oc(-c2cccc3ccccc23)nc1/C=N/c1nccs1	?	.	.	.	.
COC(=O)NC(CC(C)=O)c1ccc(Cl)cc1 (stereo not drawn)	/	.[13.5 µM]	/	/	/
O=C(NCCS(=O)(=O)N1CCN(c2cccc(Cl)c2)CC1)C(c1ccccc1)c1ccccc1	/	/	/	/	.
O=C(NCC1CCCO1)c1c(O)c2ccccc2[nH]c1=O (stereo not drawn)	.	?	.	.	.
COCCc1ccc(OC[C@H](O)CNC(C)C)cc1	/	.	.	.	.
CCCCCNC(=O)c1ccc2c(c1)ncn2-c1cccc(C)c1	/	/	/	/	.
O=C(c1cccc([N+](=O)[O-])c1)N1CCN(CCc2ccncc2)CC1	/	/	/	/	.
CCC1CN(C(=O)C2CCN(S(=O)(=O)c3c(C)noc3/C=C/c3ccccc3F)CC2)c2cc(Cl)ccc2O1 (stereo not drawn)	/	/	/	/	.
C#CCN1C(=O)C(O)(CC(=O)c2ccc3c(c2)OCCO3)c2ccccc21 (stereo not drawn)	.	1µM	.	.	.
COc1ccc(Cl)cc1-c1ccc(C(=O)O)s1	/	?	?	.[0.00818 µM]	/
CCN(CC)S(=O)(=O)c1ccc(NC(=O)CSc2nnc(-c3ccc(F)cc3)o2)cc1	-107	.	.	.	.
CCCCC/C=C\C/C=C\C/C=C\CCCCCCC(=O)NCCCC(=O)O	/	.	.	.	/
Cc1snc(SCC(=O)c2ccc(Cl)cc2)c1C#N	.	20µM	?	.	.
O=C(CSc1nnc(-c2ccc(F)cc2)o1)Nc1ccc(S(=O)(=O)N2CCCC2)cc1	.	16µM	.	.	.
CCC(Oc1ccccc1)C(=O)Nc1nnc(C)s1 (stereo not drawn)	-117	.	.	.	.
SMILES	PNC assembly inh	ALDH1A1 inh	HPGD inh	12-hLO inh	LMNA splice mod
Cc1nc2ccccc2n1S(=O)(=O)c1ccc(Br)cc1	-109	.	.	.	?
CCC(C)c1ccccc1NC(=O)COC(=O)c1ccc(C)c(NC(=O)c2ccco2)c1 (stereo not drawn)	?	40µM	?	.	.
COc1ccc2c(c1)C(=O)[C@H](OC(=O)NS(=O)(=O)c1ccc(F)cc1)[C@@H](c1ccc(OC)c(Br)c1)O2	/	.	.	/	/
CC1=C/C(=N\NC(=S)Nc2cccnc2)CC(C)(C)C1	/	12µM	/	/	?
O=Cc1cn(-c2ccc(F)cc2)c2ccccc12	.	2µM	.	.	.
Cc1c(Cc2ccccc2)sc(NC(=O)c2ccco2)c1C(N)=O	-111	?	?	.	.
COc1ccc(N2C(=O)C(Cl)=C(N(CCO)Cc3ccccc3)C2=O)cc1	-125	.	.	.	.
COc1ccc(C(=O)O/N=C(\N)c2ccccc2)c(OC)c1	.	?	14µM	.	?
Cn1c2c(c(=O)c3ccccc31)CCC(C)(C)O2	?	.	28µM	.	?
